# Measurements: ChEMBL document CHEMBL1157539, “Thousands of chemical starting points for antimalarial lead identification” (Nature, 2010)
# Experiments:
# Assay type in all cases: functional
# Plasmodium falciparum [1] = assay: GSK_TCMDC: Inhibition of Plasmodium falciparum 3D7 in whole red blood cells, using parasite LDH activity as an index of growth. Test compounds present at 2uM
# Plasmodium falciparum [2] = assay: GSK_TCMDC: Inhibition of Plasmodium falciparum Dd2 in whole red blood cells, using parasite LDH activity as an index of growth. Test compounds present at 2uM
# HepG2 = assay: GSK_TCMDC: Percent inhibition of human HepG2 cell line. Test compounds present at 10uM.
SMILES,Inhibition (Plasmodium falciparum [1]),Inhibition (Plasmodium falciparum [2]),Inhibition (HepG2)
O=C(Nc1ccc(-c2ccccc2)cc1)Nc1cccc(Cn2cnc(N3CCCNCC3)cc2=O)c1.O=C(O)C(F)(F)F,88%,13%,8%
O=C(O)c1ccc(-c2cnc3ccc(NC4CCC(O)CC4)nn23)cc1 (stereo unspecified),98%,90%,9%
CC(C)(C)c1ccc(CN2CCC(NC(=O)c3ccc(-c4cccc(Cl)c4)s3)CC2)cc1.O=C(O)C(F)(F)F,99%,47%,36%
Cc1cccc(Cl)c1S(=O)(=O)Nc1cccc(CCN2CCC(N3CCCCC3)CC2)c1,91%,18%,34%
CN(CCCNCc1ccc2ccccc2c1)CCCNCc1ccc2ccccc2c1.Cl,100%,79%,100%
OC[C@H]1CCCN1CC#Cc1cc2c(Nc3ccc(OCc4cccc(F)c4)c(Cl)c3)ncnc2s1,89%,6%,13%
Cl.N=C(NC1CC1)c1ccc2[nH]c(CCCCCc3nc4cc(C(=N)NC5CC5)ccc4[nH]3)nc2c1,89%,72%,0%
O=C(Nc1ccc(F)cc1)c1cnc(N2CCN(c3ccncc3)CC2)c(Cl)c1.O=C(O)C(F)(F)F,100%,81%,41%
Cn1nc(-c2ccc(NC(=O)Nc3ccc4ccccc4c3)c(F)c2)c2cnc(NCCN3CCOCC3)nc21.O=C(O)C(F)(F)F,93%,3%,62%
CCOc1cc(NCCCNc2ncc([N+](=O)[O-])cc2C)nc2ccccc12,84%,64%,10%
CC1CN(c2ccc(C(=O)NCC3CC3)cc2NC(=O)OCc2ccccc2)CC(C)O1.O=C(O)C(F)(F)F (stereo unspecified),91%,76%,0%
CCn1c2ccccc2c2cc(Cc3cnc(N)nc3N)ccc21.Cl,94%,0%,28%
CCc1ccc(CN2CCC(CNC(=O)c3cc(-c4cccc(Cl)c4)cs3)C2)cc1.O=C(O)C(F)(F)F (stereo unspecified),88%,19%,27%
CCOC(=O)c1ccc(NC(=O)Nc2cccc(-c3ccc(-c4nc5ccccc5[nH]4)cc3)c2)cc1,100%,86%,54%
Cc1cc(-c2ccc3c(c2)CCN(CCC2CCC(NC(=O)/C=C/c4cccc(Cl)c4)CC2)CC3)on1.Cl (stereo unspecified),100%,49%,16%
c1ccc(Oc2ccc(Nc3nc(NCCc4c[nH]cn4)nc(NC4CCCC4)n3)cc2)cc1,97%,23%,0%
COc1ccc(O)cc1Cc1cnc2nc(N)nc(N)c2c1C,92%,97%,67%
COc1ccc(CN2C(=S)N(Cc3ccccc3)C(=O)C2CC(=O)Nc2ccccc2)cc1OC (stereo unspecified),96%,73%,6%
O=C(Cc1ccccc1)NC(CCN1CCC(O)(c2cccc(C(F)(F)F)c2)CC1)c1ccc(Cl)c(Cl)c1 (stereo unspecified),96%,32%,25%
Cl.N#Cc1ccc2c(c1)CCN(CCC1CCC(NC(=O)Nc3cnc4ccccc4c3)CC1)C2 (stereo unspecified),93%,9%,14%
Cc1ccc(O)cc1Nc1ccnc2ccc(-c3csc(CNCCN4CCOCC4)n3)cc12,100%,97%,0%
COc1ccc(CN(C)CCCc2ccc(NC(=O)c3cccc4c(O)c5ccccc5nc34)cc2)cc1OC,99%,54%,77%
CC(C)(C)Oc1ccc(C[C@@H]2NC3(C(=O)N(Cc4ccc(Cl)c(Cl)c4)c4ccccc43)C3C(=O)N(c4ccc(Br)cc4)C(=O)C32)cc1 (stereo partly specified),86%,25%,1%
CN1CCN(C(C(=O)NCc2cc(Cl)cc(Cl)c2)c2ccc(Nc3cccc(C(F)(F)F)c3)cc2)CC1 (stereo unspecified),85%,98%,49%
COc1cccc(NC(=O)Nc2ccc(Nc3nc(C)cc(N(C)C)n3)cc2)c1,100%,100%,14%
O=C(O)C(F)(F)F.c1cc(CN2CCN(c3ccncc3)CC2)cc(-c2ccc(-c3nc4ccccc4[nH]3)s2)c1,100%,100%,59%
COc1ccccc1/C=C/C(=O)NCCC1CCN(CCCCCNC(=O)/C=C/c2ccc(Cl)c(Cl)c2)CC1,94%,0%,34%
